# Test results: ChEMBL document CHEMBL3433997, “St. Jude Leishmania screening dataset” (2016)
# Key:
# Format in all cases: functional
# [1] = biological target: Solute carrier family 2, facilitated glucose transporter member 1 (Homo sapiens) (UniProt P11166); assay: ST_JUDE_LEISH: Cytotoxicity at 2uM final concentration against transgenic Leishmania Mexicana promastigotes LmGLUT1 that are glucose transport deficient and complemented with the human glucose transporter GLUT1. Activity is measured by DNA content using SYBR green in vitro
# [2] = biological target: Hexose transporter 1 (Plasmodium falciparum) (UniProt O97467); assay: ST_JUDE_LEISH: Cytotoxicity at 2uM final concentration against transgenic Leishmania Mexicana promastigotes LmPfHT that are glucose transport deficient and complemented with the Plasmodium falciparum hexose transporter. Activity is measured by DNA content using SYBR green in vitro
# [3] = biological target: Glucose transporter (Leishmania mexicana) (UniProt O61059); assay: ST_JUDE_LEISH: Cytotoxicity at 2uM final concentration against transgenic Leishmania Mexicana promastigotes LmGT2 that are glucose transport deficient and complemented with the L. Mexicana glucose transporter 2. Activity is measured by DNA content using SYBR green in vitro
# Sequence of Solute carrier family 2, facilitated glucose transporter member 1 (Homo sapiens) (P11166 whole entry): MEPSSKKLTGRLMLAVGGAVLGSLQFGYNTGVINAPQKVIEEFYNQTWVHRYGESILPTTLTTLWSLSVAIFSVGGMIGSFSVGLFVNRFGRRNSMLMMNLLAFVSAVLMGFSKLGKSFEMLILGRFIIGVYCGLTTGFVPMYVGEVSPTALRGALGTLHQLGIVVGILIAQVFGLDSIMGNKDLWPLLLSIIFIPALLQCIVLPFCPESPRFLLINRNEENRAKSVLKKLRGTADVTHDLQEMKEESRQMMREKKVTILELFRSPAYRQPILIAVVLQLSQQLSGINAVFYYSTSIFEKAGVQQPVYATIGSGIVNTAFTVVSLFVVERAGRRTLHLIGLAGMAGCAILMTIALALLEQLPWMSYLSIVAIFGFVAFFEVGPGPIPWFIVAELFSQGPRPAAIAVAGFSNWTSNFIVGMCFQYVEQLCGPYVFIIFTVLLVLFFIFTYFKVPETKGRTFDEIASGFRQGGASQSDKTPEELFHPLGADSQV
compound,measurement,setting,value
Cc1cc2[nH]c(-c3ccc(C(=O)NCCCN4CCN(c5cccc(Cl)c5)CC4)cc3F)nc2cc1Cl,inhibition,[1],-0.3%
same,inhibition,[2],0.43%
same,inhibition,[3],-0.02%
CC1(C)NC(N)=NC(=N)N1OCOc1cc(Cl)c(Cl)cc1Cl,inhibition,[1],-2.15%
same,inhibition,[2],0.84%
same,inhibition,[3],6.16%
COc1ccc(C2CC(=O)C3=C(C2)NC(C)=C(C(=O)OC(C)C)C3c2cccc(O)c2)cc1OC (stereo unspecified),inhibition,[1],4.15%
same,inhibition,[2],1.12%
same,inhibition,[3],1.71%
CN1CCN(CC(=O)Nc2cccc(-c3ccc(-c4nc5cc(C(F)(F)F)ccc5[nH]4)s3)c2)CC1,inhibition,[1],1.78%
same,inhibition,[2],2.7%
same,inhibition,[3],4.37%
COc1nc2c(CCN3CCC(NCc4ccc5c(n4)NC(=O)CO5)CC3)c(Cl)cnc2cc1F,inhibition,[1],7.62%
same,inhibition,[2],8.51%
same,inhibition,[3],7.05%
O=C(NCc1cccs1)[C@H](Cc1ccccc1)Nc1ccnc(NCCc2ccc(F)cc2)n1,inhibition,[1],11.2%
same,inhibition,[2],9.62%
same,inhibition,[3],9.52%
CC(C)C(C(=O)n1cc2c(ccc3nc(N)nc(N)c32)n1)C(C)C,inhibition,[1],8.32%
same,inhibition,[2],11%
same,inhibition,[3],3.51%
CC1(C)NC(N)=NC(=N)N1OCCCOc1ccc(N)cc1,inhibition,[1],-1.98%
same,inhibition,[2],-0.16%
same,inhibition,[3],-1.26%
CCOc1ccc(C(=O)Nc2cc(Br)c3c(c2)CNCC3)cc1C(F)(F)F,inhibition,[1],-0.39%
same,inhibition,[2],-2.66%
same,inhibition,[3],-2.48%
O=c1cc(NCC2(CNCc3cn(Cc4ccccc4)c4ccccc34)CCCCC2)[nH]c2ccccc12,inhibition,[1],4.81%
same,inhibition,[2],5.38%
same,inhibition,[3],5.44%
CC[C@H]1CN(C/C=C/c2ccc(OC)cc2)CC[C@H]1CCCc1ccnc2ccc(O)cc12,inhibition,[1],2.15%
same,inhibition,[2],2%
same,inhibition,[3],1.51%
Cc1cc(N2CCN(C)CC2)nc2ccc(NC(=O)Cc3cccc(C(F)(F)F)c3)cc12,inhibition,[1],2.34%
same,inhibition,[2],1.8%
same,inhibition,[3],5.56%
CN(C)CCN1CCN(Cc2ccc(-c3cccc(-c4nc5ccccc5[nH]4)c3)cc2)CC1,inhibition,[1],-2.11%
same,inhibition,[2],-0.12%
same,inhibition,[3],-0.98%
CC(Cc1ccc(NC(=O)c2ccc(CC(C)NCc3ccc(Cl)c(Cl)c3)cc2)cc1)NCCc1cccc(Cl)c1 (stereo unspecified),inhibition,[1],1.59%
same,inhibition,[2],-0.71%
same,inhibition,[3],-0.17%
CCOC(=O)C(=O)N1c2ccc(OCC)cc2-c2c(ssc2=S)C1(C)C,inhibition,[1],-0.01%
same,inhibition,[2],0.3%
same,inhibition,[3],6.04%
CCC(CC)C(CC(=O)NC(C)(C)CCc1ccccc1OC)Nc1ccc(C#N)c2ccccc12 (stereo unspecified),inhibition,[1],4.46%
same,inhibition,[2],3.53%
same,inhibition,[3],3.55%
CN1CCC(N(C)C(=O)C=Cc2cn(-c3ccccc3)nc2-c2cc3ccccc3o2)CC1,inhibition,[1],3%
same,inhibition,[2],1.17%
same,inhibition,[3],-0.25%
CN(C(=O)/C=C/c1c(Cl)cccc1Cl)C1CCN(CCCCCNC(=O)/C=C/c2ccc(Cl)c(Cl)c2)CC1,inhibition,[1],2.14%
same,inhibition,[2],2.38%
same,inhibition,[3],1.38%
Cc1ccc(C)c2sc(N3CCN(C(=O)c4ccc([N+](=O)[O-])o4)CC3)nc12,inhibition,[1],28.7%
same,inhibition,[2],38.4%
same,inhibition,[3],7.78%
CSc1ccc(C=CC(=O)NC(=O)c2ccccc2O)cc1,inhibition,[1],1.32%
same,inhibition,[2],2.44%
same,inhibition,[3],1.41%
CCCCOc1cc(C)nc2ccc(NC(=O)COCC(=O)Nc3ccc4nc(C)cc(OCCCC)c4c3)cc12,inhibition,[1],14.9%
same,inhibition,[2],13.7%
same,inhibition,[3],11.2%
Cn1cnc2nc(NCCc3ccccc3)nc(NCc3cccc4ccccc34)c21,inhibition,[1],0.91%
same,inhibition,[2],1.38%
same,inhibition,[3],-1.12%
O=C(N[C@H]1CCN(Cc2ccc(OC3CCN(Cc4ccccc4)CC3)cc2)C1)c1ccc(Cl)c(Cl)c1,inhibition,[1],-0.36%
same,inhibition,[2],-1.3%
same,inhibition,[3],-1.06%
CN1CCCC(CN2CCN(Cc3ccc(-c4cccc(-c5nc6ccccc6[nH]5)c4)cc3)CC2)C1 (stereo unspecified),inhibition,[1],3.67%
same,inhibition,[2],2.47%
same,inhibition,[3],3.47%
Cc1nc(-c2cccc(Nc3nccc(NCC(O)c4cccc(C(F)(F)F)c4)n3)c2)cs1 (stereo unspecified),inhibition,[1],1.56%
same,inhibition,[2],0.83%
same,inhibition,[3],-0.26%
CN(C)C(CNC(=O)c1cc(-c2ccncc2)c(-c2ccc(NC(=O)Nc3ccccc3)cc2)o1)c1ccccc1 (stereo unspecified),inhibition,[1],-0.56%
same,inhibition,[2],-0.15%
same,inhibition,[3],-0.82%
N=C(N)c1ccc(-c2cc(-c3cccc(C(=N)N)c3)on2)cc1,inhibition,[1],3.39%
same,inhibition,[2],0.98%
same,inhibition,[3],2.32%
COc1ccc2nccc([C@@H](O)CN3CCC(NC(=O)c4ccc(Cl)c(OC)c4)CC3)c2c1,inhibition,[1],4.62%
same,inhibition,[2],7.71%
same,inhibition,[3],0.22%
NC1CCN(CCNCc2cccc(-c3ccc(-c4nc5cc(C(F)(F)F)ccc5[nH]4)cc3)c2)C1 (stereo unspecified),inhibition,[1],2.65%
same,inhibition,[2],1.4%
same,inhibition,[3],2.67%
CCCCCCN1CCC(NCc2ccc(OCCN3CCCC3)cc2)CC1,inhibition,[1],-1.34%
same,inhibition,[2],-0.02%
same,inhibition,[3],-0.15%
CCOc1cc(Cc2cnc(N)nc2N)cc(OCC)c1-n1cccc1,inhibition,[1],5.67%
same,inhibition,[2],5.64%
same,inhibition,[3],1.36%
O=C(NCCc1ccccc1)N(Cc1ccccc1-c1ccc(CNCCc2ccccc2)cc1)C1CCN(Cc2ccccc2)CC1,inhibition,[1],7.2%
same,inhibition,[2],8.75%
same,inhibition,[3],3.55%
